Test results: PubChem BioAssay (NCATS)
Results filed as inconclusive are left out. Active and inactive are the calls of the source. Calls come from the whole dose curve; as a rule, active = well fitted curve in the direction sought with a large enough effect; inconclusive = small, poorly fitted or top-dose-only effect, or another doubt; inactive = no such curve, though single readings can be large; an effect the other way counts as inactive or inconclusive.

Tests used:
[1] = qHTS of pediatric cancer cell lines to identify multiple opportunities for drug repurposing: Primary screen for TC32 cells (AID 1347089); note: % is set by controls: 0 for no effect and ±100 for the full control effect; nearly all actives have a fitted effect of over 60% in size
How it was run: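 In the primary qHTS, MIPE compounds were tested at 11 concentrations (0.78 nM to 46 µM) and NPC compounds at 8 (0.59 nM to 46 µM) on TC32 cells for 48 h. CellTiter-Glo luminescence gave viability.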

[2] = qHTS of pediatric cancer cell lines to identify multiple opportunities for drug repurposing: Primary screen for DAOY cells (AID 1347090);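 note: series mostly up to about 46 µM; plate controls were DMSO for no effect and bortezomib for full effect; nearly all actives have a fitted effect of over 55% in size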
How it was run: (§1)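 Cell viability, CellTiter-Glo luminescence; 500-1,000 cells/well, 8- or 11-point titration, 48 h compound exposure at 37 degrees C, 5% CO2. Controls: DMSO neutral, bortezomib 2.3 µM final as positive.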

[3] = qHTS of pediatric cancer cell lines to identify multiple opportunities for drug repurposing: Primary screen for SJ-GBM2 cells (AID 1347091);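 note: plate controls were DMSO neutral control for no effect and bortezomib for full effect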
How it was run: as §1

[4] = qHTS of pediatric cancer cell lines to identify multiple opportunities for drug repurposing: Primary screen for A673 cells (AID 1347092); note: % is set by controls: 0 for no effect and ±100 for the full control effect; nearly all actives have a fitted effect of over 45% in size
How it was run: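 48 h compound exposure, A673, 500-1,000 cells/well, 37 degrees C/5% CO2. MIPE: 11-point, 0.78 nM-46 µM; NPC: 8-point, 0.59 nM-46 µM (final). Readout CellTiter-Glo luminescence after 15 min RT.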

[5] = qHTS of pediatric cancer cell lines to identify multiple opportunities for drug repurposing: Primary screen for SK-N-MC cells (AID 1347093);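 note: series mostly up to about 46 µM; plate controls were DMSO neutral control for no effect and bortezomib for full effect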
How it was run: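 Metabolically active cells were quantified by ATP-dependent luminescence (CellTiter-Glo, 15 min at room temperature) following 48 h treatment. Cells had been plated at 500-1,000 per well and settled for 5 h beforehand.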

[6] = qHTS of pediatric cancer cell lines to identify multiple opportunities for drug repurposing: Primary screen for BT-37 cells (AID 1347094);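 note: series mostly up to about 57 µM; plate controls were DMSO for no effect and bortezomib for full effect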
How it was run: (§2)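 Primary screen of approved and investigational compounds on cells in growth media at 37 degrees C, 5% CO2. MIPE set at 11-point and NPC set at 8-point dilutions; viability scored by ATP-based luminescence at 48 hours.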

[7] = qHTS of pediatric cancer cell lines to identify multiple opportunities for drug repurposing: Primary screen for NB-EBc1 cells (AID 1347095);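 note: plate controls were DMSO neutral control for no effect and bortezomib for full effect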
How it was run: as §2

[8] = qHTS of pediatric cancer cell lines to identify multiple opportunities for drug repurposing: Primary screen for U-2 OS cells (AID 1347096);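 note: plate controls were DMSO wells for no effect and bortezomib positive control wells for full effect; nearly all actives have a fitted effect of over 50% in size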
How it was run: (§3)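 Cells (500-1,000/well) rested 5 h, then received compounds for 48 h; metabolically active cells were measured by CellTiter-Glo luminescence. Final concentrations spanned up to 46 µM (MIPE, 11-point) or 0.59 nM-46 µM (NPC, 8-point) in primary screens, 11-point in follow-ups.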

[9] = qHTS of pediatric cancer cell lines to identify multiple opportunities for drug repurposing: Primary screen for Saos-2 cells (AID 1347097); note: % is set by controls: 0 for no effect and ±100 for the full control effect; nearly all actives have a fitted effect of over 40% in size
How it was run: as §2

[10] = qHTS of pediatric cancer cell lines to identify multiple opportunities for drug repurposing: Primary screen for SK-N-SH cells (AID 1347098); note: % is set by controls: 0 for no effect and ±100 for the full control effect; nearly all actives have a fitted effect of over 65% in size
How it was run: as §3

[11] = qHTS of pediatric cancer cell lines to identify multiple opportunities for drug repurposing: Primary screen for LAN-5 cells (AID 1347100);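 note: plate controls were DMSO neutral control for no effect and bortezomib positive control for full effect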
How it was run: as §3

[12] = qHTS of pediatric cancer cell lines to identify multiple opportunities for drug repurposing: Primary screen for BT-12 cells (AID 1347101);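 note: plate controls were DMSO for no effect and bortezomib positive control for full effect; nearly all actives have a fitted effect of over 25% in size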
How it was run: as §3

[13] = qHTS of pediatric cancer cell lines to identify multiple opportunities for drug repurposing: Primary screen for Rh18 cells (AID 1347102); note: % is set by controls: 0 for no effect and ±100 for the full control effect; nearly all actives have a fitted effect of over 65% in size
How it was run: as §3

[14] = qHTS of pediatric cancer cell lines to identify multiple opportunities for drug repurposing: Primary screen for OHS-50 cells (AID 1347103);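 note: plate controls were DMSO neutral control for no effect and bortezomib positive control for full effect; nearly all actives have a fitted effect of over 40% in size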
How it was run: as §3

[15] = qHTS of pediatric cancer cell lines to identify multiple opportunities for drug repurposing: Primary screen for RD cells (AID 1347104);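 note: plate controls were DMSO for no effect and bortezomib for full effect; nearly all actives have a fitted effect of over 55% in size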
How it was run: as §2

[16] = qHTS of pediatric cancer cell lines to identify multiple opportunities for drug repurposing: Primary screen for NB1643 cells (AID 1347099);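 note: plate controls were DMSO neutral control for no effect and bortezomib positive control for full effect; nearly all actives have a fitted effect of over 50% in size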
How it was run: as §2

NCCNC(=O)c1ccc(Cl)cn1
inactive: Potency [1] | Potency [2] | Potency [3] | Potency [4] | Potency [5] | Potency [6] | Potency [7] | Potency [8] | Potency [9] | Potency [10] | Potency [11] | Potency [12] | Potency [13] | Potency [14] | Potency [15]

O=C(CCN1CCN2CCCC2C1)N1c2ccccc2Sc2ccc(Cl)cc21 (stereo not drawn)
inactive: Potency [1] | Potency [2] | Potency [3] | Potency [4] | Potency [5] | Potency [6] | Potency [7] | Potency [8] | Potency [10] | Potency [16] | Potency [11] | Potency [15]

COC(=O)C(c1ccccc1Cl)N1CCc2sccc2C1 (stereo not drawn)
inactive: Potency [1] | Potency [2] | Potency [3] | Potency [4] | Potency [5] | Potency [6] | Potency [7] | Potency [8] | Potency [10] | Potency [16] | Potency [11] | Potency [12] | Potency [13] | Potency [15]

C[C@@H](O)[C@H]1C(=O)N2C(C(=O)O)=C([C@H]3CCCO3)S[C@H]12
inactive: Potency [1] | Potency [2] | Potency [3] | Potency [4] | Potency [5] | Potency [6] | Potency [7] | Potency [8] | Potency [10] | Potency [16] | Potency [11] | Potency [12] | Potency [13] | Potency [14] | Potency [15]

CC(=O)NCCCCCC(=O)O
inactive: Potency [1] | Potency [2] | Potency [3] | Potency [4] | Potency [5] | Potency [6] | Potency [7] | Potency [8] | Potency [10] | Potency [16] | Potency [11] | Potency [12] | Potency [13] | Potency [14] | Potency [15]

COc1cc(O)c(C(=O)c2ccccc2)cc1S(=O)(=O)O
inactive: Potency [1] | Potency [2] | Potency [3] | Potency [4] | Potency [5] | Potency [6] | Potency [7] | Potency [8] | Potency [10] | Potency [16] | Potency [11] | Potency [12] | Potency [13] | Potency [14] | Potency [15]

Cc1cc(-c2ccccc2)nnc1NCCN1CCOCC1
inactive: Potency [1] | Potency [2] | Potency [3] | Potency [4] | Potency [5] | Potency [6] | Potency [7] | Potency [8] | Potency [10] | Potency [16] | Potency [11] | Potency [12] | Potency [13] | Potency [14] | Potency [15]

CCC(C(=O)OCCOCCN(CC)CC)c1ccccc1 (stereo not drawn)
inactive: Potency [1] | Potency [2] | Potency [3] | Potency [4] | Potency [5] | Potency [6] | Potency [7] | Potency [8] | Potency [10] | Potency [16] | Potency [11] | Potency [12] | Potency [13] | Potency [14] | Potency [15]

Nc1ccc(S(=O)(=O)Nc2cnc3ccccc3n2)cc1
inactive: Potency [1] | Potency [2] | Potency [3] | Potency [4] | Potency [5] | Potency [6] | Potency [7] | Potency [8] | Potency [10] | Potency [16] | Potency [11] | Potency [12] | Potency [13] | Potency [14] | Potency [15]

CC(=O)N[C@@H](CCC(=O)O)C(=O)O
inactive: Potency [1] | Potency [2] | Potency [3] | Potency [4] | Potency [5] | Potency [6] | Potency [7] | Potency [8] | Potency [10] | Potency [16] | Potency [11] | Potency [12] | Potency [13] | Potency [14] | Potency [15]

C#C[C@]1(O)CC[C@H]2[C@@H]3CCC4=CC(=O)CC[C@@H]4[C@H]3CC[C@@]21CC
inactive: Potency [1] | Potency [2] | Potency [3] | Potency [4] | Potency [5] | Potency [6] | Potency [7] | Potency [8] | Potency [10] | Potency [16] | Potency [11] | Potency [12] | Potency [13] | Potency [14] | Potency [15]

CCCCN1C[C@H](O)[C@@H](O)[C@H](O)[C@H]1CO
inactive: Potency [1] | Potency [2] | Potency [3] | Potency [4] | Potency [5] | Potency [6] | Potency [7] | Potency [8] | Potency [10] | Potency [16] | Potency [11] | Potency [12] | Potency [13] | Potency [14] | Potency [15]

CC(C)(C)NC[C@H](O)COc1cccc2c1CCCC2=O
inactive: Potency [1] | Potency [2] | Potency [3] | Potency [4] | Potency [5] | Potency [6] | Potency [7] | Potency [8] | Potency [9] | Potency [16] | Potency [11] | Potency [12] | Potency [13] | Potency [15]

CCN[C@@H]1C[C@H](N)[C@@H](OC2OC(CN)=CCC2N)[C@H](O)[C@H]1O[C@H]1OC[C@](C)(O)[C@H](NC)[C@H]1O (stereo partly drawn)
inactive: activity change, negative = cytotoxic [1] 2.31% [at 0.594 µM] | activity change, negative = cytotoxic [2] 1.01% [at 0.597 µM] | activity change, negative = cytotoxic [3] 1.88% [at 0.597 µM] | activity change, negative = cytotoxic [4] -2.55% [at 0.597 µM] | activity change, negative = cytotoxic [5] -24.4% [at 0.597 µM] | activity change, negative = cytotoxic [6] 5.98% [at 0.745 µM] | activity change, negative = cytotoxic [7] -22.3% [at 0.597 µM] | activity change, negative = cytotoxic [8] 2.58% [at 0.597 µM] | activity change, negative = cytotoxic [10] -5.21% [at 0.741 µM] | activity change, negative = cytotoxic [16] 4.64% [at 0.597 µM] | activity change, negative = cytotoxic [11] -0.753% [at 0.597 µM] | activity change, negative = cytotoxic [12] 7.6% [at 0.745 µM] | activity change, negative = cytotoxic [13] 7.22% [at 0.597 µM] | activity change, negative = cytotoxic [14] 0.649% [at 0.73 µM] | activity change, negative = cytotoxic [15] -1.92% [at 0.597 µM]

NCc1ccccc1Sc1ccccc1CO
inactive: Potency [1] | Potency [2] | Potency [3] | Potency [4] | Potency [5] | Potency [6] | Potency [7] | Potency [8] | Potency [9] | Potency [10] | Potency [11] | Potency [12] | Potency [13] | Potency [15]

Cc1cc(C)cc(OCC2CNC(=O)O2)c1 (stereo not drawn)
inactive: Potency [1] | Potency [2] | Potency [3] | Potency [4] | Potency [5] | Potency [6] | Potency [7] | Potency [8] | Potency [10] | Potency [16] | Potency [11] | Potency [12] | Potency [13] | Potency [14] | Potency [15]

COc1cc(C(=O)NCc2ccc(OCCN(C)C)cc2)cc(OC)c1OC
inactive: Potency [1] | Potency [2] | Potency [3] | Potency [4] | Potency [5] | Potency [6] | Potency [7] | Potency [8] | Potency [10] | Potency [16] | Potency [11] | Potency [13] | Potency [14] | Potency [15]
